We go through 76 compounds from PubChem BioAssay AID602393 (Broad Institute, 2012).

About 7,000 (2%) of roughly 350,000 compounds were called active. No stated cut-off is given here; in the data, active means activation above about 40%; inconclusive means no clear call, values can overlap the other calls; inactive means below that. The list comes from a sample in which actives are over-represented; it also holds similar structures and randomly drawn compounds.

The experiment is described as follows: raisers of Bmi1 knock-in reporter signal – mouse ES cells, Bmi1 luciferase knock-in, single point, esBAF inhibitor project, primary screen (AID 602393).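 Further: 0% = median of the plate's neutral control wells and 100% = double that signal; a rise in the Bmi1 reporter signal indicates esBAF inhibition.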 The note with it: 24 h, at 12.5 µM, stronger effect = higher value, 100% = twice the neutral-well signal.
Take `CO[C@@H]1CN(C)C(=O)c2cc(NC(=O)Nc3cccc(Cl)c3)ccc2OC[C@@H](C)N(C)C[C@@H]1C`: the reporter increase is -1.87% (inactive).

For `CC(=O)c1cccc(NC(=S)N2CCCC2)c1`, the reporter increase was 3.72% (inactive). For `COc1ccc(NC(=O)N(C)C[C@H]2OCCCC[C@@H](C)Oc3ccc(NS(=O)(=O)c4ccc(F)cc4)cc3C(=O)N([C@@H](C)CO)C[C@@H]2C)cc1` the value was 1.41% (inactive); for `O=C(c1ccc(Cl)cc1)c1cnc(Nc2ccccc2)s1`, 70% (active). For `Cc1ccc(C)c(N2CCN(C(=O)CCc3nc(-c4cccc(C(F)(F)F)c4)no3)CC2)c1` the value was 61.9% (active); for `C[C@H](CO)N1C[C@H](C)[C@H](CN(C)S(=O)(=O)c2cn(C)cn2)Oc2c(NC(=O)C3CCOCC3)cccc2C1=O`, -1.13% (inactive). For `CCC(=O)N1C[C@H](C)[C@H](OC)CN(C)C(=O)c2ccc(NC(=O)c3cnccn3)cc2OC[C@@H]1C` the value was -10.3% (inactive); for `COCCCNc1ccn2nc(-c3ccc(CC(C)C)cc3)cc2n1`, 24.7% (inactive); for `Cc1c(C(=O)NCC2CCCO2)sc2nc(-c3ccccc3)cn12` (stereo unspecified), 63.8% (active). As to `O=C(Nc1cc(F)ccc1F)c1ccc2c(=O)n3c(nc2c1)CCC3`, the reporter increase was 54.2% (active). For `CCN(CC)S(=O)(=O)c1ccc2nc(CSc3nnnn3-c3ccc(O)cc3)[nH]c2c1` the value was 1.1% (inactive); for `O=S(=O)(c1ccc(SCc2ccccc2)nc1)N1CCCCCC1`, 8.09% (inactive).

As to `C[C@@H]1CN([C@H](C)CO)S(=O)(=O)c2ccc(-c3cccc(F)c3)cc2O[C@H]1CN(C)S(=O)(=O)c1ccc(F)cc1`, the reporter increase is 10% (inactive). For `CO[C@H]1CN(C)C(=O)c2ccc(NS(=O)(=O)c3cn(C)cn3)cc2OC[C@@H](C)N(C)C[C@@H]1C` the value was -7.11% (inactive); for `COc1ccc(-c2noc(CCC(=O)N3CCN(c4cccc(C)c4)CC3)n2)cc1`, -6.31% (inactive). For `CC(=O)Nc1ccc(C(=O)CSc2nc3ccc(C)cc3[nH]2)cc1` the value was 1.14% (inactive); for `CCC1C(=O)NCCN1C(=O)c1ccc2nc(Cc3ccc(OC)cc3)oc2c1` (stereo unspecified), 0.998% (inactive); for `O=C(Nc1cccc(Cl)c1)N1C[C@@H]2[C@H](c3ccccc31)[C@H](CO)N2C(=O)C1CC1`, -2.51% (inactive). `COc1ccc(N=Cc2c(O)[nH]c3ccccc23)cc1OC`: the reporter increase was 73.5% (active). Consider `COc1ccc(S(=O)(=O)N(C)C[C@@H]2Oc3ncc(C#Cc4ccc(F)cc4)cc3C(=O)N([C@H](C)CO)C[C@@H]2C)cc1`, for which the reporter increase was 3.53% (inactive). Turning to `CNC[C@H]1Oc2cc(-c3cccnc3)ccc2S(=O)(=O)N([C@@H](C)CO)C[C@H]1C`, the reporter increase was 3.67% (inactive). For `COCc1nc2ccccc2n1Cc1ccccc1Br`, the reporter increase was -3.15% (inactive). For `CC1(C)CC(CC(=O)O)C(=O)O1` (stereo unspecified) the value was 3.84% (inactive). In the case of `O=c1cc(CN2CCCCCCC2)c2c(ccc3ccccc32)o1`, the reporter increase is 2.61% (inactive). As to `N#Cc1ccc(-c2ccc3c(c2)[C@H]2[C@H](CCN2Cc2ccc4c(c2)OCO4)[C@@H](CO)N3)cc1`, the reporter increase is -8.59% (inactive). For `CCC(=O)Nc1ccc2c(c1)OC[C@@H](C)N(Cc1ccccn1)C[C@H](C)[C@@H](OC)CN(C)C2=O` the value was -3.64% (inactive); for `Cc1ccc(CN(C)C[C@H]2OCc3cn(nn3)CCCC(=O)N([C@@H](C)CO)C[C@H]2C)cc1`, 3.63% (inactive); for `O=C(NCc1ccc2c(c1)OCO2)c1ccc(Cl)s1`, 16.1% (inactive). For `CO[C@H]1CN(C)C(=O)c2cc(NC(=O)Nc3cccc(F)c3)ccc2OC[C@@H](C)N(C)C[C@@H]1C` the value was 1.05% (inactive); for `CNC[C@H]1Oc2ccc(NC(=O)Nc3ccc4c(c3)OCO4)cc2CC(=O)N([C@H](C)CO)C[C@H]1C`, 0.772% (inactive); for `COCCCNC(=O)COc1cc(C)c(Cl)c(C)c1`, 4.32% (inactive).

Regarding `Cc1ccc(C2=Nc3c(ccc4ccccc34)C(c3ccncc3)=NN2)cc1`, the reporter increase was 10% (inactive).

`O=C(C[C@@H]1CC[C@H]2[C@@H](COC[C@@H](O)CN2CC2CC2)O1)NCc1ccc(Cl)cc1`: the reporter increase is -7.82% (inactive). For `COc1ccc(C(=O)Nc2ccc3c(c2)OC[C@H](C)N(C(C)=O)C[C@@H](C)[C@H](OC)CN(C)C3=O)cc1` the value was -0.383% (inactive); for `O=C(NCCc1ccc(Cl)cc1)c1cccc(N2CCCC2=O)c1`, 54.9% (active). For `COc1ccccc1S(=O)(=O)Nc1ccc2c(c1)C(=O)N(C)C[C@H](OC)[C@H](C)CN[C@H](C)CO2` the value was -6.13% (inactive); for `Cc1ccccc1-c1nnn(CC(=O)c2ccc(S(=O)(=O)N3CCCC3)cc2)n1`, 5.35% (inactive). In the case of `COc1cccc(C(=O)NCCSc2ccc(Br)cc2)c1`, the reporter increase is -4.36% (inactive). For `CC1CCN(C(=O)COC(=O)c2cc(S(=O)(=O)N3CCOCC3)ccc2Cl)CC1` the value was -5.57% (inactive). For `C[C@H]1CN([C@@H](C)CO)C(=O)CCCn2nncc2CO[C@H]1CN(C)Cc1ccc2c(c1)OCO2` the value was 0.657% (inactive); for `CCC(=O)NC(=Nc1nc2ccccc2s1)NC(=O)CC`, 65.4% (active). For `C=C(C)CSc1nnc(-c2ccc(C)cc2)n1N` the value was 57.8% (active); for `O=C(C[C@H]1C[C@@H]2c3cc(NC(=O)CC4CC4)ccc3O[C@@H]2[C@H](CO)O1)NCc1ccccn1`, 0.771% (inactive). For `CC(C)Cc1cc(C(=O)Nc2cc(Br)ccc2O)no1`, the reporter increase is 30.6% (inactive). For `COc1cccc(-c2ccc3n(c2=O)C[C@H]2[C@H](CO)[C@@H](C(=O)NC4CCCC4)[C@@H]3N2C)c1` the value was 3.16% (inactive); for `COc1cc(OC)cc(-c2cc3ccc(F)cc3cn2)c1`, 58.7% (active); for `O=C1N=C(N2CCc3ccccc3C2)S/C1=C\c1ccc(O)cc1`, -1.11% (inactive). For `Cn1cnc(CCNC(=O)[C@H]2[C@H](CO)[C@H]3Cn4c(cccc4=O)[C@H]3N2C(=O)Nc2ccccc2)c1`, the reporter increase is 6.91% (inactive). For `O=C(Cc1cccs1)N1CCCC(c2nc(-c3ccc(S(=O)(=O)N4CCCC4)cc3)no2)C1` (stereo unspecified), the reporter increase is -3.86% (inactive). Turning to `COCCN(C[C@H]1[C@@H](c2ccccc2)[C@H](CO)N1C(=O)C1CCC1)C(C)=O`, the reporter increase was -2.98% (inactive).

On to `C/C=C/c1cnc2c(c1)C(=O)N([C@H](C)CO)C[C@H](C)[C@@H](CN(C)S(=O)(=O)c1ccccc1F)O2`, for which the reporter increase was 0.934% (inactive).

Regarding `O=C(OCc1ccc(-c2ccccc2)cc1)c1cccc(O)c1`, the reporter increase was 56.3% (active).

In the case of `C=C(C)CSc1nc(N)c2c3c(sc2n1)CCC3`, the reporter increase was 75.4% (active). In the case of `CNC[C@H]1OCCCC[C@@H](C)Oc2ccc(NC(=O)c3ccccc3)cc2C(=O)N([C@@H](C)CO)C[C@H]1C`, the reporter increase was 9.15% (inactive). Consider `NS(=O)(=O)c1ccc(N=Nc2c(O)[nH]c3ccc(Br)cc23)cc1`, for which the reporter increase was -6.6% (inactive). For `O=C(C[C@H]1CC[C@H]2[C@@H](COC[C@@H](O)CN2CCC(F)(F)F)O1)NCc1ccc2c(c1)OCO2` the value was -0.0255% (inactive); for `O=C(CN1CCSCC1)N/N=C/c1ccc(F)cc1`, 5% (inactive). Consider `CCOc1ccc(OCc2ccc(C(=O)Nc3cccc(C)n3)o2)cc1`, for which the reporter increase was 37.5% (inactive).

Take `CCC(=O)Nc1ccc(C(=O)NNC(=O)c2ccc(Cl)cc2)cc1`: the reporter increase is -4.4% (inactive). For `Cc1cc(C)nc(NC(=O)Nc2ccccc2C(F)(F)F)n1` the value was -6.57% (inactive); for `CS(=O)(=O)N1CCc2cc(C(=O)Nc3ccccc3)ccc21`, 47.5% (active). For `CCc1ccc(NC(=O)Cn2ncn3c(cc4ccccc43)c2=O)cc1` the value was -6.55% (inactive). For `CCCCN(CC)CCCNC(=O)c1ccc(CSc2nc3ccncc3[nH]2)cc1` the value was 0.105% (inactive); for `C[C@@H]1CN([C@@H](C)CO)C(=O)c2cc(C#CCc3ccccc3)cnc2O[C@@H]1CN(C)C(=O)C1CCOCC1`, -0.454% (inactive); for `Cc1cccc(CSc2nnc(C)c(=O)n2N)c1`, -7.26% (inactive). As to `COc1ccc(NC(=O)N[C@H]2CC[C@@H](CCNS(=O)(=O)c3cccc(Cl)c3)O[C@H]2CO)cc1`, the reporter increase was 1.55% (inactive). For `CC(=O)c1cccc(NC(=O)Nc2ccc(C)cc2)c1` the value was 42.2% (active). `C[C@@H]1CN([C@H](C)CO)S(=O)(=O)c2ccc(C#CC3CCCC3)cc2O[C@@H]1CN(C)Cc1ccccc1C(=O)O`: the reporter increase was -3.9% (inactive). For the compound `Cc1cccc(NC(=O)COc2ccc(Br)cc2C)n1`, the reporter increase was 35.7% (inactive). Consider `O=C(c1cccnc1)N1C[C@@H]2[C@H](c3ccccc31)[C@@H](CO)N2C(=O)Nc1ccc(F)cc1`, for which the reporter increase was 1.17% (inactive).

Take `CC(=O)c1ccc(N2Cc3ccccc3C2)cc1`: the reporter increase was 23.9% (inactive).

For the compound `O=C(CN1C(=O)COc2ccccc21)Nc1ccc(F)cc1`, the reporter increase is 72.1% (active). For the compound `CC(=O)NC(c1ccccc1)c1nc(-c2cccc(C(C)C)c2)cs1` (stereo unspecified), the reporter increase was -2.45% (inactive). For `COc1ccc2[nH]cc(CCN3C(=O)c4ccc(C(=O)O)cc4C3=O)c2c1` the value was 77% (active); for `FC(F)(F)Oc1ccc(NC(=S)NCc2ccccc2)cc1`, -1.5% (inactive); for `O=C(C[C@H]1CC[C@@H](NC(=O)c2ccccc2)[C@@H](CO)O1)NCc1ccncn1`, -3.6% (inactive).
